Results: PubChem BioAssay (Tox21)
“And” between values parts separate entries of the source, which are not always exact repeats. Equal values may be shown once. Results filed as inconclusive are left out. A call without a number means that no potency is given here. More than one record can exist for a structure, and the calls need not agree. The source made the active and inactive calls. Unless noted, calls follow the shape of the dose curve; as a rule, active = well fitted curve in the direction sought with a large enough effect in the repeat runs; inconclusive = weak or mixed curves; inactive = no such curve, though single readings can be large; an effect the other way counts as inactive or inconclusive.

Key:
[1] = qHTS assay for small molecule agonists of the p53 signaling pathway (AID 651631; calls by dose curve; also: nearly all actives have a fitted effect of over 15% in size; also: potency is read from the fitted curve at half-maximal effect)
Procedure, shortened: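 Fluorescence intensity from cleaved LiveBLAzer B/G substrate (2 h, room temperature) served as the signal. Beforehand, HCT-116 reporter cells bearing p53 response elements were treated 16 h at 37 °C with DMSO-dissolved compounds.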

[2] = qHTS assay for small molecules that induce genotoxicity in human embryonic kidney cells expressing luciferase-tagged ATAD5 (AID 651632); also: nearly all actives have a fitted effect of over 15% in size
Procedure, shortened: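 Quantitative HTS in HEK293T expressing luciferase-tagged ATAD5, whose levels rise upon DNA damage. Exposure ran 16 hr at 37C and 5% CO2, with luminescence read 30 min after Amplite addition at room temperature.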

[3] = qHTS assay for small molecule agonists of the p53 signaling pathway - cell viability (AID 651633; calls by dose curve; also: nearly all actives have a fitted effect of over 30% in size; also: potency is read from the fitted curve at half-maximal effect)
Procedure, shortened: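 p53RE-bla cells, seeded at 4,000 per well and rested 5 h at 37 C/5% CO2, received compounds in DMSO for 16 h at 37 C. CellTiter-Glo was then added, and luminescence was read after 30 min at room temperature to gauge cytotoxicity.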

[4] = qHTS assay for small molecules that induce genotoxicity in human embryonic kidney cells expressing luciferase-tagged ATAD5 - cell viability (AID 651634; calls by dose curve; also: nearly all actives have a fitted effect of over 25% in size)
Procedure, shortened: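 After 15.5 hr incubation with compound at 37C, 5% CO2, HEK293T ATAD5-luciferase cells received CellTiter-Fluor reagent; fluorescence intensity was quantified following 30 min at 37C.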

[5] = qHTS assay for small molecule disruptors of the mitochondrial membrane potential - cell viability (AID 720634; calls by dose curve; also: nearly all actives have a fitted effect of over 20% in size; also: potency is read from the fitted curve at half-maximal effect)
Procedure, shortened: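 ATP-based luminescent viability readout (CellTiter-Glo, 30 min, room temperature) in HepG2 cells multiplexed with the m-MPI membrane potential dye; compound exposure lasted 1 hr at 37 C.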

[6] = qHTS assay to test for compound auto fluorescence at 590 nm (red) in HepG2 cells (AID 720674)
Procedure, shortened: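 Rose Bengal sodium served as the red fluorophore standard. HepG2 monolayers (overnight attachment, MEM with 10% FBS) were exposed to test compounds for 1 hr at 37 C and read at Ex 540/Em 590 nm.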

[7] = qHTS assay to test for compound auto fluorescence at 535 nm (green) in HepG2 cells (AID 720675)
[8] = qHTS assay to test for compound auto fluorescence at 460 nm (blue) in HEK293 cells (AID 720678)
Procedure, shortened: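 Auto fluorescence in the blue band was quantified as triamterene equivalency. HEK293 cells were seeded at 2,000/well, dosed after a 4-5 hr attachment, and kept overnight at 37C before the 405/460 nm reading.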

[9] = qHTS assay to test for compound auto fluorescence at 590 nm (red) in HEK293 cells (AID 720679)
Procedure, shortened: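 Autofluorescence equivalency to Rose Bengal sodium, 540/590nm, in HEK293 cells exposed overnight to 23 nL compound per well.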

[10] = qHTS assay for small molecule disruptors of the mitochondrial membrane potential (AID 720635); also: potency is read from the fitted curve at half-maximal effect
Procedure, shortened: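 HepG2 cells (2,000/well) attached overnight at 37C, then took compound for 1 hr at 37C, 5% CO2. Mito-MPS dye was added for 30 min; fluorescence was read at 490/535 nm (monomers) and 540/590 nm (aggregates).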

Row | SMILES | Potency [1] | Potency [2] | Potency [3] | Potency [4] | Potency [5] | outcome [6] | outcome [7] | outcome [8] | outcome [9] | Potency [10]
1 | O=[N+]([O-])c1c(Cl)c(Cl)c(Cl)c(Cl)c1Cl | inactive | inactive | inactive | inactive | inactive | inactive | inactive | inactive | inactive | –
2 | c1ccc(NNc2ccccc2)cc1 | inactive | inactive | inactive | inactive | – | inactive | inactive | – | inactive | inactive
3 | OCC(O)CO | inactive | inactive | inactive | inactive | inactive | – | – | – | – | inactive
4 | CCN(N=O)C(N)=O | inactive | inactive | inactive | inactive | inactive | inactive | inactive | – | inactive | inactive
5 | Cc1ccc(OP(=O)(Oc2ccc(C)cc2)Oc2ccc(C)cc2)cc1 | inactive | inactive | inactive | inactive | – | inactive | inactive | – | inactive | 24.3 µM (active)
6 | CCC(C)(C)c1ccc(O)cc1 | inactive | inactive | inactive | inactive | 55 µM (active) and inactive | inactive | inactive | inactive | inactive | 26.6 µM (active) and 17.4 µM (active) and 15.4 µM (active)
7 | Nc1ccncc1 | inactive | inactive | inactive | inactive | inactive | inactive | inactive | inactive | inactive | inactive
8 | CC(C)C(=O)OCC(C)(C)C(OC(=O)C(C)C)C(C)C (stereo not given) | inactive | inactive | 30.9 µM (active) and inactive | inactive | inactive | inactive | inactive | – | inactive | –
9 | CNC(=O)Oc1cccc2c1OC(C)(C)O2 | inactive | inactive | inactive | inactive | inactive | inactive | inactive | inactive | inactive | inactive
10 | CCCCCCCCCCCOC(=O)c1ccccc1C(=O)OCCCCCCCCCCC | inactive | inactive | inactive | inactive | inactive | inactive | inactive | inactive | inactive | inactive
11 | COc1ccc(C(CN(C)C)C2(O)CCCCC2)cc1 (stereo not given) | inactive | inactive | inactive | inactive | inactive | inactive | inactive | – | inactive | inactive
12 | N[C@@H](Cc1ccc(N(CCCl)CCCl)cc1)C(=O)O | 13.3 µM (active) and 26.2 µM (active) | inactive | inactive | inactive | inactive | inactive | inactive | inactive | inactive | –
13 | CC(C)NC(C)C | inactive | inactive | inactive | inactive | inactive | inactive | inactive | inactive | inactive | inactive
14 | COc1ccc(C=O)cc1 | inactive | inactive | inactive | inactive | inactive | inactive | inactive | inactive | inactive | –
15 | CNC(=O)N(C)c1nnc(C(C)(C)C)s1 | inactive | inactive | inactive | inactive | inactive | inactive | inactive | inactive | inactive | –
16 | CCOc1cc(C=O)ccc1O | inactive | inactive | inactive | inactive | inactive | inactive | inactive | inactive | inactive | inactive
17 | C=CCN(CC=C)C(=O)C(Cl)Cl | inactive | inactive | inactive | inactive | inactive | inactive | inactive | inactive | inactive | inactive
18 | O=Cc1ccco1 | inactive | inactive | inactive | inactive | inactive | inactive | inactive | inactive | inactive | inactive
19 | CCOP(=S)(OCC)O/N=C(\C#N)c1ccccc1 | inactive | inactive | inactive | inactive | inactive and 54.5 µM (active) | inactive | inactive | – | inactive | inactive
20 | NNC(N)=S | inactive | inactive | inactive | inactive | inactive | inactive | inactive | – | inactive | 63.5 µM (active) and inactive
21 | CCN(CC)C(=O)/C(Cl)=C(\C)OP(=O)(OC)OC | inactive | inactive | inactive | inactive | inactive | inactive | inactive | inactive | inactive | inactive
22 | N#CCCCl | inactive | inactive | inactive | inactive | inactive | inactive | inactive | – | inactive | inactive
23 | COP(=S)(OC)Oc1cc(Cl)c(Cl)cc1Cl | inactive | inactive | inactive | inactive | inactive | inactive | inactive | – | inactive | 11.9 µM (active) and 29.8 µM (active) and 7.64 µM (active)
